The results in this text go back to PubChem BioAssay AID425 (Sanford-Burnham Center for Chemical Genomics, 2006).

Among all 110,000 compounds or so, about 190 (0.17%) were called active. Rule as the data show it: active = inhibition above about 50%; inactive = the rest. The entries come from a sample that favours actives as a whole. Potency and affinity values are given separately.

For this test, the target named is Dual specificity protein phosphatase 6 (Rattus norvegicus) (UniProt Q64346). Nature of the test: MKP-3 phosphatase inhibitors, primary screen, biochemical, rat enzyme, in vitro (AID 425).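 Also: plate controls were vehicle for no effect and reference inhibitor for full effect.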 The conditions noted are these: recombinant MKP-3 phosphatase activity, fluorescence; at 20 µM; hits give high values.
Sequence of Dual specificity protein phosphatase 6 (Rattus norvegicus) (Q64346 whole entry, looked up): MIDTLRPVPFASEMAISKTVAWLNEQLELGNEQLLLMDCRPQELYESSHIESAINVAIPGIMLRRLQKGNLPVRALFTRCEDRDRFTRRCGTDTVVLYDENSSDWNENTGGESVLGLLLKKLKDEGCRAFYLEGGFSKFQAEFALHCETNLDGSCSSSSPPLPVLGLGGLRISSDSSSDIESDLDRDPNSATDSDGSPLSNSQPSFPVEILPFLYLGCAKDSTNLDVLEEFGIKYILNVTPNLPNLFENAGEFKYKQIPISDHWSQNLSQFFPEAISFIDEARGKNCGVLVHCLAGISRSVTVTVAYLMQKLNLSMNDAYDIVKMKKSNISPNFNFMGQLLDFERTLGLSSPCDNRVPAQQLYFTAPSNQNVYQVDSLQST
For orientation: inhibition means the change of the read-out against control, counted positive when it falls. `C=CCN1C(=O)/C(=C\C=C\c2ccco2)C(=O)NC1=S`: the inhibition is 83.7% (active).

With `CN(C)C(=O)Oc1ccc(OC(=O)c2ccccc2)cc1`, the inhibition is -6.4% (inactive).

`C=CCN1C(=O)/C(=C\c2cccn2-c2ccc([N+](=O)[O-])cc2)C(=O)NC1=S`: the inhibition is 37.5% (inactive).

With `O=C1NC(=S)N(c2cccc(Br)c2)C(=O)/C1=C/C=C/c1ccccc1`, the inhibition was 11.1% (inactive).

For the molecule `O=C1NC(=O)N(c2ccc(Cl)cc2)C(=O)/C1=C/c1ccc(Br)o1`, the inhibition was 41.4% (inactive).

On to `O=C1NC(=S)N(c2cccc(Br)c2)C(=O)/C1=C/c1cccs1`, for which the inhibition was 5.7% (inactive).

Turning to `O=C1N(CN2CCOCC2)c2ccccc2C1(O)c1c[nH]c2ccccc12` (stereo not given), the inhibition is 0.3% (inactive).

Consider `O=C1NC(=S)N(c2cccc(Br)c2)C(=O)/C1=C/c1ccco1`, for which the inhibition was 108% (active).

As for `O=[N+]([O-])c1ccc(N2CCNCC2)cc1NCCOc1ccccc1`, the inhibition was 3.6% (inactive).

As for `CN1C(=O)NC(=O)/C(=C/c2ccc(I)o2)C1=O`, the inhibition was -0.4% (inactive).

Regarding `CN(CN1C(=O)C(=O)c2cc([N+](=O)[O-])ccc21)[N+](=O)[O-]`, the inhibition was 86.6% (active).

On to `CCOc1ccc(N2C(=O)/C(=C/c3ccc(Br)o3)C(=O)NC2=S)cc1`, for which the inhibition was 104% (active).

For `O=C1NC(=O)N(c2ccccc2)C(=O)/C1=C/c1ccoc1`, the inhibition was 4.9% (inactive).

With `C=CCN1C(=O)/C(=C\c2ccc(C)o2)C(=O)NC1=S`, the inhibition is 8.6% (inactive).

For `COc1ccc(N2C(=O)/C(=C/c3ccc(I)o3)C(=O)NC2=S)cc1`, the inhibition is 108% (active).

On to `Cc1cc(OCc2ccc(F)cc2)c2c3c(c(=O)oc2c1)CCCC3`, for which the inhibition is 2.6% (inactive).

`O=C(Nc1cccc(OC(=O)N2CCOCC2)c1)N1CCOCC1`: the inhibition was 0.2% (inactive).

On to `O=C1NC(=S)N(c2ccc(Br)cc2)C(=O)/C1=C/c1ccc(-c2ccccc2C(=O)O)o1`, for which the inhibition is 4.4% (inactive).

On to `O=C(COc1ccc(Cl)cc1)N1CCN(Cc2ccc([N+](=O)[O-])cc2)CC1`, for which the inhibition was -0.9% (inactive).

Turning to `CN(C)c1ccc(C=C2C(=O)NC(=S)N(c3ccccc3F)C2=O)cc1`, the inhibition is -0.6% (inactive).

Regarding `CCCc1[nH]nc2c1C1(C(=O)N(CC(N)=O)c3ccccc31)C(C(=O)OC)=C(N)O2` (stereo not given), the inhibition is -2.9% (inactive).

Take `O=C1NC(=S)N(c2ccccc2F)C(=O)C1=Cc1ccco1`: the inhibition was 99% (active).

With `Cn1cccc1/C=C1/C(=O)NC(=S)N(c2ccc(Cl)cc2)C1=O`, the inhibition is 77.8% (active).

Take `C=CCN1C(=O)NC(=O)C(=Cc2cccn2C)C1=O`: the inhibition was 2.3% (inactive).

For `Cc1ccccc1C(=O)Nc1cc(Cl)c([N+](=O)[O-])cc1Cl`, the inhibition is 1.4% (inactive).

For `O=C1NC(=S)N(c2ccc(Cl)cc2)C(=O)/C1=C/c1ccc(-c2ccccc2C(=O)O)o1`, the inhibition was 6.3% (inactive).

Turning to `CCN1C(=O)/C(=C/c2cccn2C)C(=O)NC1=S`, the inhibition was 108% (active).

Regarding `CN1C(=O)NC(=O)/C(=C/c2ccc(Br)o2)C1=O`, the inhibition is 6% (inactive).

Take `CCN1CCN(c2ccc(C(F)(F)F)cn2)CC1`: the inhibition was 2.1% (inactive).

For `O=C1NC(=O)N(Cc2ccccc2)C(=O)/C1=C\C=C\c1ccco1`, the inhibition was 3.4% (inactive).

`O=c1c2ccccc2nc(-c2ccccc2F)n1-c1ccc(Cl)cc1`: the inhibition is 3.1% (inactive).

For `CC1CCC(C(=O)NC(C(=O)N2CCC3(CC2)OCCO3)C(C)C)CC1` (stereo not given), the inhibition is -15.8% (inactive).

On to `CCOC(=O)C1CCN(/C=C2/C(=O)NC(=O)N(Cc3ccco3)C2=O)CC1`, for which the inhibition was -5.2% (inactive).

`O=C1NC(=O)N(c2cccc(Br)c2)C(=O)/C1=C/c1ccco1`: the inhibition is 97.8% (active).

As to `O=C1NC(=O)C(=Cc2ccc(OCc3cccc(C(=O)O)c3)cc2)C(=O)N1`, the inhibition is -1% (inactive).

`CC(C)c1ccc(N2C(=O)NC(=O)/C(=C/c3ccco3)C2=O)cc1`: the inhibition was 4.9% (inactive).

`CCOc1ccc(N2C(=O)/C(=C/c3ccco3)C(=O)NC2=S)cc1`: the inhibition is 107% (active).

With `CCOc1ccc(N2C(=O)/C(=C/c3ccc(C)cc3)C(=O)NC2=S)cc1`, the inhibition was 2.5% (inactive).

`O=C1c2ccccc2C2(c3ccc(Cl)cc3)NCCN12` (stereo not given): the inhibition was -7.5% (inactive).

`O=C1NC(=S)N(c2ccccc2)C(=O)/C1=C/c1ccco1`: the inhibition was 102% (active).

Turning to `CN(C)C(=O)Oc1ccc([N+](=O)[O-])cc1`, the inhibition was -1.2% (inactive).

Turning to `COc1ccc(N2C(=O)/C(=C/c3ccc(-c4cc(C(=O)O)ccc4Cl)o3)C(=O)NC2=S)cc1`, the inhibition was 9.5% (inactive).

As for `CCC1(c2ccccc2)C(=O)NC(=O)N(C(=O)c2cccc(F)c2)C1=O` (stereo not given), the inhibition was -3.3% (inactive).

For the molecule `Oc1ccc(CC2CC3CCN2CC3)cc1O` (stereo not given), the inhibition was -5.2% (inactive).

Consider `C=CCN1C(=O)/C(=C\c2cccn2-c2cccc([N+](=O)[O-])c2)C(=O)NC1=S`, for which the inhibition is 94.7% (active).

Turning to `O=C1NC(=S)N(c2ccc(F)cc2)C(=O)/C1=C/c1ccc(Br)o1`, the inhibition is 90.9% (active).

For `CCOc1ccc(N2C(=O)/C(=C/c3cc(Cl)ccc3O)C(=O)NC2=S)cc1`, the inhibition is 4.8% (inactive).

As for `CCC1(C)CC(CCNCc2ccccc2)(c2ccc(C)cc2)CCO1` (stereo not given), the inhibition is -4% (inactive).

With `CCOc1ccc2ccccc2c1/C=C1\C(=O)NC(=S)N(c2ccccc2)C1=O`, the inhibition was 0.5% (inactive).

Consider `COc1ccc(CN2C(=O)NC(=O)/C(=C\c3ccoc3)C2=O)cc1`, for which the inhibition was 5.2% (inactive).

On to `CCN1C(=O)/C(=C/c2ccc(OC)c3ccccc23)C(=O)NC1=S`, for which the inhibition is 2.2% (inactive).

With `CN1C(=O)C(=Cc2cccn2-c2cccc([N+](=O)[O-])c2)C(=O)N(C)C1=O`, the inhibition was 4.9% (inactive).

With `CCOc1ccc(N2C(=O)/C(=C/c3ccc(C)o3)C(=O)NC2=S)cc1`, the inhibition was 13.5% (inactive).

As to `CCOc1ccc(N2C(=O)NC(=O)/C(=C\c3ccc(C)o3)C2=O)cc1`, the inhibition is 3.6% (inactive).

Turning to `CN1CCN(Cc2nc3ccccc3n2C)CC1`, the inhibition is -3% (inactive).

For `CCOc1c(P(=S)(N(C)C)N(C)C)c(C)nn1-c1ccccc1`, the inhibition is -4.3% (inactive).

For the molecule `Cc1ccc(C=C2C(=O)NC(=S)N(c3ccccc3F)C2=O)s1`, the inhibition is 3% (inactive).

On to `O=C1NC(=S)N(c2cccc(Cl)c2)C(=O)/C1=C/c1ccc(Cl)cc1`, for which the inhibition was -0.2% (inactive).

On to `CN1CCN(c2ccc(NC(=O)C(C)(C)C)cc2)CC1`, for which the inhibition was -2.3% (inactive).

Consider `Cn1cc(/C=C2\C(=O)NC(=O)N(Cc3ccccc3)C2=O)c2ccccc21`, for which the inhibition is 2.1% (inactive).

On to `Cc1ccc(C=C2C(=O)N(C)C(=O)N(C)C2=O)o1`, for which the inhibition was -11.1% (inactive).

Turning to `O=C(c1cc2c(s1)CCCC2)N1CCC2(CC1)OCCO2`, the inhibition is -11.3% (inactive).

`O=C(c1ccc(N2N=N2)cc1)c1ccc(N2N=N2)cc1`: the inhibition is -3.2% (inactive).

For `O=[N+]([O-])c1ccc(N2CCN(Cc3ccccc3)CC2)c(Cl)c1`, the inhibition is -2.4% (inactive).

Regarding `Clc1ccc(CCNCc2ccc3c(c2)OCO3)c(Cl)c1`, the inhibition is 1.1% (inactive).

`Cc1ccc2nc3c(cc2c1)CC1(C(=O)N(C)C(=O)N(C)C1=O)C1CCCCN31` (stereo not given): the inhibition was -20.3% (inactive).

As for `CCN1C(=O)/C(=C/c2ccoc2)C(=O)NC1=S`, the inhibition is 107% (active).

Turning to `CC(C)N1CCN(Cc2cc(Br)ccc2O)CC1`, the inhibition was -1.8% (inactive).

As to `COC(=O)CCCNC(=O)CN1CC(c2ccccc2)CC1=O` (stereo not given), the inhibition is -1.1% (inactive).

As for `Cc1cccc(N2C(=O)NC(=O)C(=Cc3ccco3)C2=O)c1`, the inhibition was 2.3% (inactive).
